Reference: PubChem BioAssay (NCI)
This is part of a sample that, as a whole, favours compounds with a hit. Of some 79,000 tested, about 15% had one in any assay. Calls of active or inactive are those of the source. No stated cut-off is given here; in the data, active means growth inhibition above about 70%; inactive means the rest.

How the values were obtained:
[1] = NCI Yeast Anticancer Drug Screen. Data for the rad52 strain (AID 147);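 further: 0% = growth of vehicle-treated control cultures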; conditions: S. cerevisiae rad52 mutant growth inhibition, active compounds read high
Method in brief: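 Measured: yeast growth inhibition. System: strain with a defined DNA damage repair alteration. Reference: vehicle-treated control cultures.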

[2] = NCI Yeast Anticancer Drug Screen. Data for the wt1 strain (AID 149);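 further: 0% = growth of vehicle-treated wt1 cultures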; conditions: S. cerevisiae wt1 strain (SPY 50644) growth inhibition, active compounds read high
Method in brief: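 Using yeast strain wt1, compound-induced growth inhibition was determined against vehicle-treated cultures.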

[3] = NCI Yeast Anticancer Drug Screen. Data for the rad50EPP+ strain (AID 151);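 further: 0% = growth of vehicle-treated control cultures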; conditions: S. cerevisiae rad50 mutant strain, active compounds read high
Method in brief: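 One strain with a rad50 alteration (rad50EPP+) was compound-treated, its growth then compared to that of vehicle controls.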

[4] = NCI Yeast Anticancer Drug Screen. Data for the rad50 strain (AID 155);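 further: 0% = growth of vehicle-only cultures of the same strain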; conditions: S. cerevisiae rad50 strain growth inhibition, active compounds read high
Method in brief: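 Relative growth inhibition (compound vs vehicle) was measured in yeast with a defined repair-gene alteration.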

[5] = NCI Yeast Anticancer Drug Screen. Data for the mec2-1 strain (AID 157); conditions: S. cerevisiae mec2-1 strain, active compounds read high
Method in brief: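 Test agents were screened against the mec2-1 yeast strain, with defined DNA repair or cell cycle alteration. Growth was scored as inhibition against vehicle-only controls.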

[6] = NCI Yeast Anticancer Drug Screen. Data for the rad14 strain (AID 159);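 further: 0% = growth of vehicle-treated control cultures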; conditions: S. cerevisiae rad14 strain growth inhibition, active compounds read high
Method in brief: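 Screen for anticancer potential: a yeast strain altered in DNA damage repair is grown with compound, and reduced growth is quantified against vehicle controls.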

[7] = NCI Yeast Anticancer Drug Screen. Data for the sgs1 mgt1 strain (AID 161);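 further: 0% = growth of cultures given vehicle only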; conditions: S. cerevisiae sgs1 mgt1 strain, active compounds read high
Method in brief: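 Genetically altered yeast, compound exposure, growth inhibition relative to vehicle.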

[8] = NCI Yeast Anticancer Drug Screen. Data for the CLN2oe strain (AID 163);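 further: 0% = growth of vehicle-only control cultures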; conditions: S. cerevisiae CLN2oe strain, active compounds read high
Method in brief: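 Here, growth inhibition in a cell-cycle-altered yeast strain after compound exposure was quantified against vehicle control growth.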

[9] = NCI Yeast Anticancer Drug Screen. Data for the cln2 rad14 strain (AID 165);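 further: 0% = growth equal to vehicle treated cultures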; conditions: S. cerevisiae cln2 rad14 strain, active compounds read high
Method in brief: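 Growth of compound-exposed yeast (cln2 rad14 genotype) measured and expressed as inhibition relative to vehicle.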

[10] = NCI Yeast Anticancer Drug Screen. Data for the bub3 strain (AID 167); conditions: S. cerevisiae bub3 mutant strain, active compounds read high
Method in brief: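 Screening used yeast with an engineered genetic alteration affecting cell cycle control. Compound-exposed cultures were compared with vehicle cultures, and reduced growth was taken as inhibition.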

[11] = NCI Yeast Anticancer Drug Screen. Data for the wt2 strain (AID 169);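 further: 0% = growth of vehicle-treated yeast cultures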; conditions: S. cerevisiae wt2 strain growth inhibition, active compounds read high
Method in brief: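 Genetically defined yeast strains from a DNA-repair/cell-cycle panel were used. Compound-exposed yeast growth was measured, and the inhibition was calculated relative to vehicle treatment.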

[12] = NCI Yeast Anticancer Drug Screen. Data for the mlh1 strain (AID 171);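 further: 0% = growth of vehicle-treated control cultures of the same strain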; conditions: S. cerevisiae mlh1 strain growth inhibition, active compounds read high
Method in brief: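 Here the genetically defined yeast mutant is grown with each compound, and the extent to which its growth falls below that of vehicle-exposed cells is reported.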

[13] = NCI Yeast Anticancer Drug Screen. Data for the sgs1 strain (AID 173);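 further: 0% = growth of vehicle-only control cultures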; conditions: S. cerevisiae sgs1 mutant, active compounds read high
Method in brief: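 Relative growth inhibition, referenced to vehicle, was determined in a yeast strain with a defined alteration affecting DNA damage repair or cell cycle control after compound exposure.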

[14] = NCI Yeast Anticancer Drug Screen. Data for the mlh1 rad18 strain (AID 175); conditions: S. cerevisiae mlh1 rad18 strain growth inhibition, active compounds read high
Method in brief: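 In this whole-cell yeast screen, a strain with altered DNA damage repair is challenged with compound, and its growth is measured against matched vehicle-treated controls.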

[15] = NCI Yeast Anticancer Drug Screen. Data for the rad18 strain (AID 177); conditions: S. cerevisiae rad18 mutant growth inhibition, active compounds read high
Method in brief: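 Screen uses a yeast strain with a defined lesion in DNA damage repair; compound effect is read as loss of growth compared to untreated vehicle cultures.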

[16] = at 5.0 µM (retest, dose inferred, filed as 0.5)
[17] = at 50.0 µM (retest, dose inferred, filed as 5.0)

Measured: growth inhibition

CCOC(=O)C(NC(=O)CC)(N1CCN(c2cc3c(cc2F)c(=O)c(C(=O)O)cn3C2CC2)CC1)C(F)(F)F (stereo unspecified)
inactive: [1]; at 1.2 µM 0% | [1]; at 3.7 µM 3% | [1]; at 11.0 µM 44% | [2]; at 1.2 µM -2% | [2]; at 3.7 µM 1% | [2]; at 11.0 µM 0% | [2]; at 33.0 µM 14% | [2]; at 100.0 µM 66% | [3]; at 1.2 µM -1% | [3]; at 3.7 µM 1% | [3]; at 11.0 µM 3% | [3]; at 33.0 µM 3% | [3]; at 100.0 µM 11% | [4]; at 1.2 µM 0% | [4]; at 3.7 µM 5% | [4]; [16] -10% | [4]; at 11.0 µM 47% | [4]; [17] 61% | [5]; at 1.2 µM -1% | [5]; at 3.7 µM -5% | [5]; [16] 0% | [5]; at 11.0 µM 1% | [5]; at 33.0 µM 47% | [5]; [17] 6% | [6]; at 1.2 µM 0% | [6]; at 3.7 µM 2% | [6]; at 11.0 µM 6% | [6]; at 33.0 µM 29% | [7]; [16] -2% | [7]; [17] 15% | [7]; at 50.0 µM 28.6% | [8]; at 1.2 µM 1% | [8]; at 3.7 µM 3% | [8]; at 11.0 µM -3% | [8]; at 33.0 µM 21% | [9]; [16] 1% | [9]; [17] -1% | [9]; at 50.0 µM 45.6% | [10]; at 1.2 µM -40% | [10]; at 3.7 µM 0% | [10]; [16] -14% | [10]; at 11.0 µM 0% | [10]; at 33.0 µM 18% | [10]; [17] 2% | [11]; at 1.2 µM -1% | [11]; at 3.7 µM -4% | [11]; at 11.0 µM -2% | [11]; at 33.0 µM 10% | [12]; at 1.2 µM -1% | [12]; at 3.7 µM 0% | [12]; at 11.0 µM 0% | [12]; at 33.0 µM 16% | [13]; at 1.2 µM 0% | [13]; at 3.7 µM 1% | [13]; at 11.0 µM 4% | [13]; at 33.0 µM 28% | [14]; [16] -3% | [14]; [17] 21% | [15]; at 1.2 µM -2% | [15]; at 3.7 µM -2% | [15]; at 11.0 µM 0% | [15]; at 33.0 µM 23%
active: [1]; at 33.0 µM 91% | [1]; at 100.0 µM 97% | [4]; at 33.0 µM 90% | [4]; at 50.0 µM 91.5% | [4]; at 100.0 µM 97% | [5]; at 50.0 µM 84.1% | [5]; at 100.0 µM 96% | [6]; at 100.0 µM 91% | [8]; at 100.0 µM 86% | [10]; at 50.0 µM 79.1% | [10]; at 100.0 µM 91% | [11]; at 100.0 µM 84% | [12]; at 100.0 µM 85% | [13]; at 100.0 µM 88% | [14]; at 50.0 µM 74.5% | [15]; at 100.0 µM 91%

CC1(C)C(C=O)=CCC1CC(N)=O (stereo unspecified)
inactive: [1]; at 1.2 µM -1% | [1]; at 3.7 µM -1% | [1]; at 11.0 µM 0% | [1]; at 33.0 µM 7% | [2]; at 1.2 µM -1% | [2]; at 3.7 µM 0% | [2]; at 11.0 µM 2% | [2]; at 33.0 µM 3% | [2]; at 100.0 µM 29% | [3]; at 1.2 µM 1% | [3]; at 3.7 µM -2% | [3]; at 11.0 µM 0% | [3]; at 33.0 µM 20% | [4]; at 1.2 µM -1% | [4]; at 3.7 µM -1% | [4]; [16] -2% | [4]; at 11.0 µM -1% | [4]; at 33.0 µM 1% | [4]; [17] 43% | [4]; at 100.0 µM 40% | [5]; at 1.2 µM 0% | [5]; at 3.7 µM 2% | [5]; [16] 4% | [5]; at 11.0 µM 1% | [5]; at 33.0 µM 7% | [5]; [17] 39% | [6]; at 1.2 µM -3% | [6]; at 3.7 µM -2% | [6]; at 11.0 µM -3% | [6]; at 33.0 µM 6% | [7]; [16] -3% | [7]; [17] -2% | [8]; at 1.2 µM -5% | [8]; at 3.7 µM -2% | [8]; at 11.0 µM -1% | [8]; at 33.0 µM -2% | [8]; at 100.0 µM 12% | [9]; [16] -3% | [9]; [17] 4% | [9]; at 50.0 µM 38.4% | [10]; at 1.2 µM -3% | [10]; at 3.7 µM -7% | [10]; [16] -19% | [10]; at 11.0 µM -2% | [10]; at 33.0 µM -5% | [10]; [17] -8% | [11]; at 1.2 µM -1% | [11]; at 3.7 µM 1% | [11]; at 11.0 µM 4% | [11]; at 33.0 µM 9% | [12]; at 1.2 µM 2% | [12]; at 3.7 µM 0% | [12]; at 11.0 µM 4% | [12]; at 33.0 µM 9% | [13]; at 1.2 µM -1% | [13]; at 3.7 µM 4% | [13]; at 11.0 µM 6% | [13]; at 33.0 µM 23% | [14]; [16] -6% | [15]; at 1.2 µM 0% | [15]; at 3.7 µM 0% | [15]; at 11.0 µM 22% | [15]; at 33.0 µM 6% | [15]; at 100.0 µM 54%
active: [1]; at 100.0 µM 80% | [3]; at 100.0 µM 93% | [4]; at 50.0 µM 98.5% | [5]; at 50.0 µM 98% | [5]; at 100.0 µM 96% | [6]; at 100.0 µM 99% | [7]; at 50.0 µM 87.3% | [10]; at 50.0 µM 99.2% | [10]; at 100.0 µM 93% | [11]; at 100.0 µM 83% | [12]; at 100.0 µM 96% | [13]; at 100.0 µM 99% | [14]; [17] 71% | [14]; at 50.0 µM 88.7%

NC(=O)N1c2ccccc2C=Cc2ccccc21
active: [4]; [17] 99% | [5]; [17] 98%
inactive: [1]; at 1.2 µM -35% | [1]; at 3.7 µM -36% | [1]; at 11.0 µM -38% | [1]; at 33.0 µM -49% | [1]; at 100.0 µM -41% | [2]; at 1.2 µM -20% | [2]; at 3.7 µM -16% | [2]; at 11.0 µM -24% | [2]; at 33.0 µM -24% | [2]; at 100.0 µM -44% | [3]; at 1.2 µM -49% | [3]; at 3.7 µM -73% | [3]; at 11.0 µM -63% | [3]; at 33.0 µM -91% | [3]; at 100.0 µM -65% | [4]; at 1.2 µM -39% | [4]; at 3.7 µM -14% | [4]; [16] 60% | [4]; at 11.0 µM -24% | [4]; at 33.0 µM -42% | [4]; at 50.0 µM -5.55% | [4]; at 100.0 µM -53% | [5]; at 1.2 µM -63% | [5]; at 3.7 µM -55% | [5]; [16] 63% | [5]; at 11.0 µM -55% | [5]; at 33.0 µM -69% | [5]; at 50.0 µM -3.4%
